Results taken from PubChem BioAssay AID1224860 (National Center for Advancing Translational Sciences (NCATS), 2016).
Inconclusive results are not listed. Entries that show only a call come without a potency. Active and inactive are the calls of the source. Calls come from the whole dose curve; as a rule, active = well fitted cell-killing curve with a large enough effect; inconclusive = small, poorly fitted or top-dose-only effect; inactive = flat fitted curve, though single readings scatter.

Test: Compound cytotoxicity measured by an ATP content assay as a counter-screen for lead compounds in human iPSC derived neural progenitor cells (hNPCs)
Details: human iPSC-derived NPC viability, ATP luminescence; series mostly up to 46.1 µM
Method in brief: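 Viability read as luminescent ATP content, 10 min at RT after reagent. Compound incubation of 6, 24 or 72 h on human iPSC-derived neural progenitors pre-cultured 16–20 h; values are percent inhibition.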
For `Nc1ccc2c(c1)CN1C(=O)c3ccccc3C1=N2`, the Potency was 6.73 µM (active). With `CC[C@]1(O)C[C@H]2CN(CCc3c([nH]c4ccccc34)[C@@](C(=O)OC)(c3cc4c(cc3OC)N(C=O)[C@H]3[C@@](O)(C(=O)OC)[C@H](OC(C)=O)[C@]5(CC)C=CCN6CC[C@]43[C@@H]65)C2)C1` the Potency was “inactive”. With `CN1CC(=O)N2C(Cc3c([nH]c4ccccc34)[C@H]2c2ccc3c(c2)OCO3)C1=O` (some centres not stated) the Potency was “inactive”. With `CCCCCCCC/C=C/C(=O)O` the Potency was “inactive”. In the case of `O=C1NC(=O)C(=Cc2ccc(-c3ccc(F)cc3)o2)S1`, the Potency is reported as “inactive”. For `Cc1c(N)c(=O)n(-c2ccccc2)n1C`, the Potency was “inactive”. In the case of `Cc1ccc(O)c(N=Nc2ccccc2)n1`, the Potency is reported as 4.35 µM (active). In the case of `CC(C)(C)COc1ccc(-n2cc(C(=O)O)cn2)cc1C#N`, the Potency is reported as “inactive”. For `O=C(O)CCC(=O)c1ccc(-c2ccccc2)cc1`, the Potency was “inactive”. In the case of `Cc1cc(O)c2ccccc2c1O`, the Potency is reported as 4.89 µM (active). With `O=C(Nc1cc2cc[nH]c2cn1)c1ccccc1` the Potency was 0.346 µM (active). For `CCCCCNC(=O)N1CCC(CN(Cc2ccc(Cl)cc2)Cc2ccc([N+](=O)[O-])s2)C1` (configuration not stated), the Potency was “inactive”. With `CCOC1OC(=O)C[C@H]1NC(=O)[C@@H]1CCCN1C(=O)[C@@H](NC(=O)c1ccc(N)c(Cl)c1)C(C)(C)C` (some centres not stated) the Potency was “inactive”. With `O=C(Nc1ccc([N+](=O)[O-])cc1Cl)c1cc(Cl)ccc1O` the Potency was 8.69 µM (active). In the case of `CCCCCCOc1ccccc1C(N)=O`, the Potency is reported as “inactive”. For `N#C/C(=C\c1ccc(O)c(O)c1)C(=O)Nc1ccccc1`, the Potency was “inactive”. For `Cc1nc(N)sc1-c1ccnc(Nc2ccc(N3CCOCC3)cc2)n1`, the Potency was “inactive”.
